Structures are written as SMILES. Results filed as inconclusive are left out. Calls of active or inactive are those of the source.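 Rule for the calls, unless noted: active = response below a set limit, under 55% cells CD8-positive and vesicle-bound, and CD8 cells' 90th-percentile brightness under 279; inactive = the rest.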

Test [1] can be described thus: yeast TOR pathway RPL19A-GFP modulators, primary screen, cell-based, S. cerevisiae, multiplex flow cytometry (AID 1862; in the data active = percent of DMSO control GFP below about 86%;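 note: lower values mimic rapamycin by blocking the RPL19A rise seen in DMSO cells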). The settings on record: S. cerevisiae RPL19A-GFP strain, flow cytometry fluorescence, 3 h; at 10 µM; stronger effect = lower value. In general terms: A flow cytometer gives signals particle by particle.
Test [2] is described as follows: modulators of MEP2-GFP levels in yeast, primary screen, S. cerevisiae, multiplex flow cytometry (AID 1867;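 active = GFP response, as percent of the DMSO control, above the screen-wide mean plus 3 SD, about 139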;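 note: median GFP channel fluorescence of barcode-gated MEP2-GFP cells measured by flow cytometry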). Particulars: S. cerevisiae MEP2-GFP strain, 3 h, at 10 µM, stronger effect = higher value, 100% means same as DMSO wells.
The nature of test [3]: modulators of CIT2-GFP expression in yeast, primary screen, S. cerevisiae, GFP fusion, multiplex flow cytometry (AID 1870;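 active = percent response above a set limit, the screen-wide mean plus 3 SD, cut at about 130% in these data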;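 note: barcoded CIT2-GFP strain pooled with four other GFP strains with rapamycin as positive control; median GFP fluorescence per well over plate mean of DMSO wells so 100% = DMSO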). Particulars: 3 h, at 10 µM, stronger effect = higher value.
Test [4] can be described thus: modulators of LAP4-GFP expression in yeast, primary screen, S. cerevisiae, multiplex flow cytometry (AID 1873;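 active = GFP signal, as percent of the solvent control, above the screen mean plus 3 SD, about 149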). Particulars: 3 h, at 10 µM, stronger effect = higher value.
A short description of test [5]: modulators of AGP1-GFP expression in yeast TOR pathway, primary screen, cell-based, multiplex flow cytometry, S. cerevisiae (AID 1887;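 active = GFP signal above the screen-wide mean plus 3 SD, that is over about 124.5% of the solvent control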;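 note: AGP1-GFP fusion strain of S. cerevisiae within a five-strain barcoded multiplex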). The settings on record: 3 h, at 10 µM, stronger effect = higher value.
Test [6] is described as follows: inhibitors of CD8+ T cell-vesicle binding, pilot screen, LFA-1/ICAM-1 modulator project, MLPCN validation set, flow cytometry (AID 2523).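 For vesicle binding response: mean PE anti-B7-1 fluorescence of CD8+ cells relative to row control; 100% = QL9-loaded vesicles with DMSO vehicle in the same plate row.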 Particulars: 2C mouse CD8+ T cells, at 7 µM, stronger effect = lower value; double positive events: measured here: CD8+/vesicle+ event percentage.
For test [7], the target named is Integrin beta-1 (Homo sapiens) + Integrin alpha-4 (Homo sapiens) (UniProt P13612+P05556). The experiment in a line: inhibition of HUTS-21 binding to VLA-4, pilot screen, VLA-4 allosteric modulator project, U937 cells, HUTS-21 mAb, flow cytometry, validation set (AID 2674;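 active = inhibition above 50%, about 3 SD of the validation set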;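 note: antibody binding induced by the VLA-4 ligand LDV present at three times its Kd; 0% = LDV ligand with antibody and no compound and 100% = antibody without LDV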). Particulars: HUTS-21 LIBS mAb binding, at 6.7 µM, stronger effect = higher value, binding induced by LDV ligand.
Chain of Integrin beta-1 (Homo sapiens) + Integrin alpha-4 (Homo sapiens) (P05556 whole entry, looked up): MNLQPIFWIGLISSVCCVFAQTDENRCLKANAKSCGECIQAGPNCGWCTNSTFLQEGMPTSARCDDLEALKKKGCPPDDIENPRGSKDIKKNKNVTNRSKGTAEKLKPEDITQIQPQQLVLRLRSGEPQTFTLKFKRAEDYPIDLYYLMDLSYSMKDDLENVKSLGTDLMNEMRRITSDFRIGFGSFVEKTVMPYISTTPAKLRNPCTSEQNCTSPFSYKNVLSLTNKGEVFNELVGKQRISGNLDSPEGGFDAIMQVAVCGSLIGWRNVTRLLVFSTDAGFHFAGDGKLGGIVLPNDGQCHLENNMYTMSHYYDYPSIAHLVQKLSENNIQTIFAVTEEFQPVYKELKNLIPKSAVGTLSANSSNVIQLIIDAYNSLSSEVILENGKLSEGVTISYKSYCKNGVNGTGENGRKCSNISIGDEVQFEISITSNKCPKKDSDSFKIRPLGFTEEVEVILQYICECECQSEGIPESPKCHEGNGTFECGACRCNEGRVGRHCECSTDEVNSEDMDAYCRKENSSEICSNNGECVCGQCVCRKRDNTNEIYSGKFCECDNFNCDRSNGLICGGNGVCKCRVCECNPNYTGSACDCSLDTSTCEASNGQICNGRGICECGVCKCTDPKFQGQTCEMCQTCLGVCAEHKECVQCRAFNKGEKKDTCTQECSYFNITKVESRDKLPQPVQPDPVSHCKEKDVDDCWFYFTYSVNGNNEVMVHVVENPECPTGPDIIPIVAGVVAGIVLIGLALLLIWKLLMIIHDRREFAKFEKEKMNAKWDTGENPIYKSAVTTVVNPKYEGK
Chain of Integrin beta-1 (Homo sapiens) + Integrin alpha-4 (Homo sapiens) (P13612 whole entry, looked up): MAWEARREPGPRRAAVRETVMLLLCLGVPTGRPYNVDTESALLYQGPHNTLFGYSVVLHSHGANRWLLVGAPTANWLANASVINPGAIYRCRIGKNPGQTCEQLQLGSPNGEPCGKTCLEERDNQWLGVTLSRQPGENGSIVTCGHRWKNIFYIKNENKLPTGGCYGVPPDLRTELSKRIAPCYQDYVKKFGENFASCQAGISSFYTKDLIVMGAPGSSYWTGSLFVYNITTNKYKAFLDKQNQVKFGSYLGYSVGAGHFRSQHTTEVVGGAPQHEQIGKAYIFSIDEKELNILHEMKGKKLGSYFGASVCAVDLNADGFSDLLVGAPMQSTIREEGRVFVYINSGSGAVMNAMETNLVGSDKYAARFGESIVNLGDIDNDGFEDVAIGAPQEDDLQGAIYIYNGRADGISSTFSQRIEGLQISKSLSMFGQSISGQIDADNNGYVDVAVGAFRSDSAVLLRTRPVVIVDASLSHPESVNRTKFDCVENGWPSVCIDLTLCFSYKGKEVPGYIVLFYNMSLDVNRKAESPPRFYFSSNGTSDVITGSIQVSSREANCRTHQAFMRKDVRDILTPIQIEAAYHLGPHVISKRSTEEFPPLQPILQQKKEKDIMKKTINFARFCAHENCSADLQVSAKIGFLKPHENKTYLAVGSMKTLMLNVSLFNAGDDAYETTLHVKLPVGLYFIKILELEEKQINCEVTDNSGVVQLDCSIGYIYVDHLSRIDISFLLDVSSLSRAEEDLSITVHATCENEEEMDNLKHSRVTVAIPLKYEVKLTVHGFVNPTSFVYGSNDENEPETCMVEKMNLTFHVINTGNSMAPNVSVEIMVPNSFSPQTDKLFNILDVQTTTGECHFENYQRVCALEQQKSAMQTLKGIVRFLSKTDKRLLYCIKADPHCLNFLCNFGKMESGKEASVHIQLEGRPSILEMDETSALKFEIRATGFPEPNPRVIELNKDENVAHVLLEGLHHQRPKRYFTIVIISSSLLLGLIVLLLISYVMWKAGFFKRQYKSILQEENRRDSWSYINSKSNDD

Test [8] in a line: superoxide lowering in aged yeast cells, pilot screen, validation compound set (AID 2706;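 active = superoxide response below 65% of plate, a cut near 3 SD across the whole screen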;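 note: yeast exposed to compound for one week at 30 degrees C before staining; 100% = mean of all compound wells on the same plate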). Particulars: S. cerevisiae aging, superoxide DHE fluorescence; at 10 µM; stronger effect = lower value.
Test [9] addresses Beta-adrenergic receptor kinase 1 (Homo sapiens) (UniProt P25098). Kind of test: GRK2 binders displacing RNA aptamer, biochemical, validation, human GRK2, bead flow cytometry (AID 488806;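 active = aptamer binding inhibition above 30%, about 3 SD of noise from non-fluorescent compounds; inactive = inhibition at or below 30%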). The settings on record: bead-bound GRK2, FAM-aptamer displacement, at 10 µM, stronger effect = higher value.
The target in test [10] is Beta-2 adrenergic receptor (Homo sapiens) (UniProt P07550). Kind of test: beta2AR agonists driving receptor internalization, pilot screen, cell-based, FAP fluorogen, flow cytometry, validation set (AID 504459;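 active = percent response above 42, roughly 3 SD of non-fluorescent test compounds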;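 note: agonist-driven loss of surface beta2AR via internalization measured by FAP dye flow cytometry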). Particulars: Am2.2-beta2AR cells, FAP surface receptor flow cytometry; at 10 µM; stronger effect = higher value.
Chain of Beta-2 adrenergic receptor (Homo sapiens) (P07550 whole entry, looked up): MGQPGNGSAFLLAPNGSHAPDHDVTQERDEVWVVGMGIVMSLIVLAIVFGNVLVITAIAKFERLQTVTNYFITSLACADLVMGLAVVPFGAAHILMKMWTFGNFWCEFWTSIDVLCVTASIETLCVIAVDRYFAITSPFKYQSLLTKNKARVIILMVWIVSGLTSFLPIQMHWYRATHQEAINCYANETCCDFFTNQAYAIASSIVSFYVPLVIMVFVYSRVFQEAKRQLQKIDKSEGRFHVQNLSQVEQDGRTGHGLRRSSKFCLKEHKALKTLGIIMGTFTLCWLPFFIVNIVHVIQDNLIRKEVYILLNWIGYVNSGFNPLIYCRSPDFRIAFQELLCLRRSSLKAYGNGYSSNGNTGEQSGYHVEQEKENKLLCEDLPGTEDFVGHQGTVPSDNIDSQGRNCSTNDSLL
Test [11] deals with AP-2 complex subunit beta (Homo sapiens) (UniProt P63010). Kind of test: inhibitors of arrestin peptide binding to AP2, pilot screen, biochemical, validation set, GST-AP2 beads, flow cytometry (AID 504541;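 active = inhibition above 54%, about 3 SD of non-fluorescent compounds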;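 note: AP2 carries R879A mutation and is captured from E. coli lysate; bead-bound FITC arrestin peptide fluorescence measuring arrestin peptide binding to AP2; 0% = DMSO wells and 100% = excess unlabeled arrestin peptide control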). Particulars: FITC arrestin peptide, at 10 µM, stronger effect = higher value, AP2 beta2 appendage fragment, R879A mutant.
Chain of AP-2 complex subunit beta (Homo sapiens) (P63010 whole entry, looked up, the tested form may be a part, one chain of several): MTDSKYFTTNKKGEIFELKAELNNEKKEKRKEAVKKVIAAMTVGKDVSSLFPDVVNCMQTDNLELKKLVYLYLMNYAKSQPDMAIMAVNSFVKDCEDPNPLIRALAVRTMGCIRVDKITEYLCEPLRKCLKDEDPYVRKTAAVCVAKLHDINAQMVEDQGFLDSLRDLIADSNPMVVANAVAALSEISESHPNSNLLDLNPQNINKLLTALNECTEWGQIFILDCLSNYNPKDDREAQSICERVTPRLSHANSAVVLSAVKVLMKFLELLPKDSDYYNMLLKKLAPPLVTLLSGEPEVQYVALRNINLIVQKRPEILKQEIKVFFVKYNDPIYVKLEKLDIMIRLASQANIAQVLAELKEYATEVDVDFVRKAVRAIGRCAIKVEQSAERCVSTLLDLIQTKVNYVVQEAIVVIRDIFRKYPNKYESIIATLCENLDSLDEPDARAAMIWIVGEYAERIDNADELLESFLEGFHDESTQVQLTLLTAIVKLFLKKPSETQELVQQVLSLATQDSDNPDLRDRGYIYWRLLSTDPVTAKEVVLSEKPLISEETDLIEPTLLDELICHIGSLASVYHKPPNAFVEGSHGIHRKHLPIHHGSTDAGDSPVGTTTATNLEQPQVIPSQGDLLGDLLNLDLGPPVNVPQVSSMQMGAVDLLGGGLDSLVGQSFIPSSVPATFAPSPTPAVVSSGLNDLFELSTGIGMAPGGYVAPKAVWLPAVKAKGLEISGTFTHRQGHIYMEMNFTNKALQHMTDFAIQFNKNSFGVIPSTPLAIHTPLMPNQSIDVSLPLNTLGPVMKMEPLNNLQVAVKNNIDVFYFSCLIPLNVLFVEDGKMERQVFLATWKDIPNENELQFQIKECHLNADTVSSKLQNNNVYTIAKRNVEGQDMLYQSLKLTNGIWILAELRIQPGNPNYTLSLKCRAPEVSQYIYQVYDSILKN
A short description of test [12]: yeast V-ATPase proton transport modulators, S. cerevisiae, pHLuorin, HTS validation (AID 504600; in the data active = response above about 15%;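 note: plate controls were DMSO for no effect and reference compound for full effect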). Particulars: S. cerevisiae pHLuorin cytosolic pH, at 10 µM, stronger effect = higher value.
The subject of test [13] is anti-desmoglein-3 scFv antibody binding to human DSG3. The experiment in a line: inhibitors of anti-DSG3 scFv binding to DSG3, pilot screen, biochemical, validation compound set, bead-based, flow cytometry (AID 588368;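 active = binding below the plate cutoff, the plate median minus 3 SD, with a reading above zero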;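 note: signal is the median channel fluorescence of bead-bound GFP antibody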). The settings on record: Protein G beads, DSG3-Fc, scFv-GFP binding, at 10 µM, stronger effect = lower value.
A short description of test [14]: inhibitors of fungal efflux pumps CDR1, CDR2, MDR1, pilot screen, validation compound set, multiplex, phenotypic (AID 588506;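 active = efflux inhibition above 0.42, the validation set average plus 4 SD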;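 note: Nile Red retained in cells so higher fluorescence means more efflux inhibition; 0 = negative control wells and 1 = enniatin B 25 µM full block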). Particulars: S. cerevisiae pump-expressing triplex, Nile Red efflux flow cytometry; at 10 µM; stronger effect = higher value; the pumps come from Candida albicans.
In test [15] the target is ATP-binding cassette sub-family B member 6 (Homo sapiens) (UniProt Q9NP58). The experiment in a line: ABCB6 transporter inhibitors, pilot screen, K562-ABCB6 cells, flow cytometry, validation set (AID 588550;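 active = inhibition above the screen-wide mean plus 3 SD, about 51%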;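 note: 0% = DMSO wells and 100% = benzethonium chloride 70 µM positive control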). The settings on record: K562-ABCB6 porphyrin accumulation, 1 h, at 10 µM, stronger effect = higher value.
Chain of ATP-binding cassette sub-family B member 6 (Homo sapiens) (Q9NP58 whole entry, looked up): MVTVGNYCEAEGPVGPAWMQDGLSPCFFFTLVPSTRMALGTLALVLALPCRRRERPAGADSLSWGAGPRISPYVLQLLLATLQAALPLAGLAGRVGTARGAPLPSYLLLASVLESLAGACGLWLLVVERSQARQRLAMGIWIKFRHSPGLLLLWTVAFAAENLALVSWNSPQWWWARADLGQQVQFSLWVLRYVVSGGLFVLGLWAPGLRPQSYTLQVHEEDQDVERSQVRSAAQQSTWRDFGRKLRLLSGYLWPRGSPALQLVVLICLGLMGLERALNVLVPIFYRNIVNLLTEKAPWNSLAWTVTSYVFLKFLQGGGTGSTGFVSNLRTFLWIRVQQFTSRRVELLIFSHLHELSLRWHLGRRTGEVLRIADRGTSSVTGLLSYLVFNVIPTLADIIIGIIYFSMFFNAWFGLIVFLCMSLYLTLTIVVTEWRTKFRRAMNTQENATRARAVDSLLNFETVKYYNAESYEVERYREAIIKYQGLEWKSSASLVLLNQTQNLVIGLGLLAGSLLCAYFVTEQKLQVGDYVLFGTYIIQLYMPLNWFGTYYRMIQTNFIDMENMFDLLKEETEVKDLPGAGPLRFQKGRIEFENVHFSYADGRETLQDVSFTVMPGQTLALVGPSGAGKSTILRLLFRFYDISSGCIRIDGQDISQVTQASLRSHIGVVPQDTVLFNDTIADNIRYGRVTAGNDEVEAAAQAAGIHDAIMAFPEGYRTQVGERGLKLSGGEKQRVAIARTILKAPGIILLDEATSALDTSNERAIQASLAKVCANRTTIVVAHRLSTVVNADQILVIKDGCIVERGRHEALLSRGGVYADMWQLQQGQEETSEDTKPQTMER
A short description of test [16]: promoters of myeloid differentiation in arrested cells, primary screen, cell-based, GFP/MAC1 double positive, flow cytometry, validation set (AID 588685;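 active = differentiation response of at least 50%, scaled between solvent and reference control, from cells with both markers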;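 note: compound exposure lasts four days before antibody staining and flow analysis; 0% = DMSO wells and 100% = 5 µM fulvestrant positive control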). The settings on record: ER-HoxA9 marrow cells, stronger effect = higher value, normalized: vehicle 0, fulvestrant 100.

Chain of Beta-adrenergic receptor kinase 1 (Homo sapiens) (P25098 whole entry, looked up): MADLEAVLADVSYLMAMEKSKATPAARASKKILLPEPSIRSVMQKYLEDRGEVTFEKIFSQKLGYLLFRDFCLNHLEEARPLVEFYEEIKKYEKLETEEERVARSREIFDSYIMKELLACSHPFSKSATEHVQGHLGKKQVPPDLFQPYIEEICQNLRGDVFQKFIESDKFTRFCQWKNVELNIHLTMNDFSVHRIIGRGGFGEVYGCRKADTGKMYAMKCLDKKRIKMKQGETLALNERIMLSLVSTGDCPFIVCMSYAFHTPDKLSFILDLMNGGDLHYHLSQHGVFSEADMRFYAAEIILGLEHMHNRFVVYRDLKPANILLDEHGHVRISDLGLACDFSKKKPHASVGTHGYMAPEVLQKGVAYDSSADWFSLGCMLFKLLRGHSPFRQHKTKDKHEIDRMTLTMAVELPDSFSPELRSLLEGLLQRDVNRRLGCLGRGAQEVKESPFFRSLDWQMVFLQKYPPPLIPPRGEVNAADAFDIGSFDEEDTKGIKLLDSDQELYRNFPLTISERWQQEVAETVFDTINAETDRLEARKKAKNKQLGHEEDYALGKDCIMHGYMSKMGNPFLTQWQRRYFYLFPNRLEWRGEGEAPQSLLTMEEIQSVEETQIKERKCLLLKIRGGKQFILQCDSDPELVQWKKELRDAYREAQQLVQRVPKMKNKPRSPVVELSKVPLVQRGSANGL

In the case of `COc1cccc(N2C(=O)CC(c3c[nH]c4ccccc34)C2=O)c1` (stereo not drawn), in test [1], the percent of DMSO control GFP is 108% (inactive). The GFP response vs DMSO in test [2] was 103% (inactive); in test [4], 106% (inactive). In addition, the percent response of DMSO control in test [3] was 110% (inactive). In addition, the GFP response, % of DMSO in [5] was 97.1% (inactive). Also, in [6], the double positive events is 61.9%. The vesicle binding response in test [6] was 159% (inactive). Further, the inhibition (in general, the drop in the measured response relative to a control, in per cent) in [7] was -42.6% (inactive); in test [11] it was 10% (inactive); in [15], -26% (inactive). In addition, the superoxide response (% of plate) in [8] was 95.3% (inactive). Also, in test [9], the aptamer binding inhibition was 1% (inactive). Moreover, the response in test [10] was 12% (inactive); in [12], -0.64% (inactive). Also, in [13], the binding (% of control) is 105% (inactive). In test [14], the efflux inhibition (fraction of control) is 0 (inactive). For the same compound, the differentiation response in test [16] is -13.3% (inactive).
`N/C(=N\OC(=O)c1cccc(Br)c1)c1ccncc1`: in test [1], the percent of DMSO control GFP was 103% (inactive). In addition, the GFP response vs DMSO in [2] is 105% (inactive); in test [4] it was 111% (inactive). Also, in test [3], the percent response of DMSO control is 106% (inactive). The GFP response, % of DMSO in test [5] is 94.2% (inactive). Moreover, the double positive events in test [6] amounted to 62.9%. For the same compound, the vesicle binding response in test [6] was 166% (inactive). In addition, the inhibition in [7] is 9.63% (inactive); in [11] it was 43.1% (inactive); in test [15], 8% (inactive). Besides, in test [8], the superoxide response (% of plate) was 106% (inactive). In test [9], the aptamer binding inhibition is -2% (inactive). The response in [10] was -7.41% (inactive); in [12], 4.2% (inactive). Besides, in test [13], the binding (% of control) was 100% (inactive). In addition, the efflux inhibition (fraction of control) in test [14] is -0.115 (inactive). Moreover, in test [16], the differentiation response is -4.57% (inactive).
`COc1ccc(CC(=O)Nc2cccc(C(=O)Nc3ccccc3C(=O)O)c2)cc1OC`: in [1], the percent of DMSO control GFP is 103% (inactive). For the same compound, the GFP response vs DMSO in test [2] is 102% (inactive); in test [4] it was 103% (inactive). The percent response of DMSO control in test [3] is 96.4% (inactive). Moreover, in [5], the GFP response, % of DMSO was 108% (inactive). Further, the double positive events in test [6] is 61.5%. For the same compound, the vesicle binding response in [6] was 181% (inactive). For the same compound, the inhibition is 6.55% (inactive) in test [7], -0.19% (inactive) in [11] and 8% (inactive) in [15]. Besides, the superoxide response (% of plate) in test [8] is 108% (inactive). The aptamer binding inhibition in test [9] was 6% (inactive). Also, the response was -21.7% (inactive) in test [10] and 2.28% (inactive) in test [12]. Also, in [13], the binding (% of control) was 99.7% (inactive). The efflux inhibition (fraction of control) in [14] is 0 (inactive). Also, the differentiation response in test [16] is 26.5% (inactive).
As to `COc1ccc(C(=O)c2oc3ccc(Br)cc3c2NC(C)=O)cc1`, the percent of DMSO control GFP in test [1] is 90.9% (inactive). Also, the GFP response vs DMSO in test [2] was 122% (inactive); in test [4] it was 82% (inactive). The percent response of DMSO control in test [3] is 112% (inactive). Moreover, the GFP response, % of DMSO in [5] is 97.5% (inactive). In addition, in test [6], the double positive events is 61.7%. Also, the vesicle binding response in [6] was 140% (inactive). For the same compound, the inhibition in test [7] is 4.52% (inactive); in test [11], 3.03% (inactive); in test [15], 8% (inactive). Also, the superoxide response (% of plate) in test [8] is 104% (inactive). Moreover, the aptamer binding inhibition in test [9] is 1% (inactive). The results for the response in test [10] and in test [12] were -11.6% (inactive) and 3.34% (inactive), respectively. Further, the binding (% of control) in test [13] is 96.9% (inactive). Besides, in [14], the efflux inhibition (fraction of control) was -0.02 (inactive). Further, the differentiation response in test [16] was -0.82% (inactive).

The values above are taken from PubChem BioAssay.
